NPC1 prom act: NPC1 promoter activation; AID 485313; Huh7 NPC1 promoter luciferase reporter, 24 h; Potency, µM (highest dose often 9.22 µM), for inactives: at the highest dose activation, actives largely listed as activators; actives 2.4% (n = 320,000); note: % of control where 0% means no effect; nearly all actives have a fitted effect of over 60% in size
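Cells: Huh7 expressing luciferase under the NPC1 promoter, 1500/well. Seeded 2 h, compound added, incubated 24 h at 37 °C. Luciferase reagent, 10 min ambient, then luminescence.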
Rab9 prom act: activates the Rab9 promoter; Huh7 Rab9 promoter-luciferase reporter, luminescence, 24 h; Potency, µM (doses to about 9.22 µM), for inactives: top-dose activation, negative = inhibition, hits mostly activators; actives 2.8% (n = 320,000); AID 485297; note: % of control where 0% means no effect; nearly all actives have a fitted effect of over 60% in size
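Huh7 cells stably carrying Rab9 promoter–luciferase reporter, plated 1500 cells/well, compound added after 2 h and incubated 24 h at 37 °C; luciferase luminescence then read after 10 min with detection reagent.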
ELG1 genotoxic: inducers of genotoxicity in HEK293T ELG1-luciferase cells; HEK293T ELG1-luciferase reporter, luminescence, 16 h; Potency, µM (doses to about 46 µM), for the others: at the top dose activity change, positive = activation, most hits filed as activators; actives 1.3% (n = 330,000); AID 504466; note: % of control where 0% means no effect; nearly all actives have a fitted effect of over 60% in size
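HEK293T cells expressing luciferase-tagged ELG1 were treated with compound or DMSO for 16 hr at 37°C. Luciferase activity was then read after 30 min with ONE-Glo at room temperature; rising signal flags genetic stress.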
ELG1 DNA repair: blocks ELG1-dependent DNA repair in HEK293T cells; actives 2.3% (n = 330,000); AID 504467; Potency, µM (highest dose often 46.1 µM), for the others: at the top dose activity change, negative = inhibition, usual class: inhibitors; HEK293T ELG1-luciferase reporter, luminescence, 16 h; DNA damage induced by 5-fluorouridine; note: % is set by controls: 0 for no effect and ±100 for the full control effect; nearly all actives have a fitted effect of over 55% in size
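DMSO vehicle served as the neutral condition. Each well held 2,000 cells given 5-fluorouridine plus compound; after 16 hr at 37 °C/5% CO2, ONE-Glo was added and luciferase measured 30 min later.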
SMN2 splice up: enhancers of SMN2 splice variant expression; HEK293 SMN2-luciferase splicing reporter, luminescence, 30-36 h; Potency, µM (top dose mostly 46.1 µM), for the others: at the top dose activity change, positive = activation, actives largely listed as activators; actives 2.8% (n = 210,000); AID 1458; note: % of control where 0% means no effect; nearly all actives have a fitted effect of over 55% in size
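HEK293 cells carry an SMN2 […]–luciferase reporter in which exon 7 inclusion puts luciferase in frame. Cells were plated 10-12 h before compound addition, then incubated 30-36 h at 37C. ONE-Glo luminescence was read; sodium butyrate at 4.5 mM final served as control.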
FLuc modulator: counter-screen for miR-21 project: firefly luciferase inhibitors or activators. P08659. purified FLuc, Km substrates, luminescence inhibition. Potency, µM (doses to about 57.5 µM), without a hit: at the top dose activity change, negative = inhibition, hits mostly inhibitors. actives 6.9% (n = 360,000);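 note: plate controls were vehicle for no effect and reference inhibitor for full effect; nearly all actives have a fitted effect of over 55% in size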
Target sequence (P08659 whole entry, looked up): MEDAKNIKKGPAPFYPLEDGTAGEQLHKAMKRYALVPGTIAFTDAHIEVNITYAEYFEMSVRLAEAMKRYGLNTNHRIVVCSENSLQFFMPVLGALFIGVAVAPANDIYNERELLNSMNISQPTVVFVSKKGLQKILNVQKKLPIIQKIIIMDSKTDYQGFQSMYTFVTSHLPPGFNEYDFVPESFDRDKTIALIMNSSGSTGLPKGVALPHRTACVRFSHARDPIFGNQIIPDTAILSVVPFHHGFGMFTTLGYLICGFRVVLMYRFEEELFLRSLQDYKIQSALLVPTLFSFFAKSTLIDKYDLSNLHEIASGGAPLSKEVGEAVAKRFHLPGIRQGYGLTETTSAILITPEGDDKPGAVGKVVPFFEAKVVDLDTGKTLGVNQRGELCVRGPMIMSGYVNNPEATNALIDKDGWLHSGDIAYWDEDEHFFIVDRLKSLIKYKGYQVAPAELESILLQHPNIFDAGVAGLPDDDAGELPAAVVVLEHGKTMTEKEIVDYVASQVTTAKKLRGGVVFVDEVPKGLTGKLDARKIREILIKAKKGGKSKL
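Purified P. pyralis luciferase, 10 nM final, with Km-level 10 uM D-luciferin and 10 uM ATP in 50 mM Tris acetate pH 7.5, 10 mM Mg acetate, 0.01% Tween-20, 0.05% BSA; 6-point qHTS titration about 60 µM downward; luminescence read.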
Numbers without * were called inactive; ? = inconclusive; nt = no result given; [ ] = dose if it differs, or a comment. In the library only some 9.3% were active in any assay of this set; here they are far more common. Calls come from the whole dose curve; as a rule, active = well fitted curve in the direction sought with a large enough effect; inconclusive = small, poorly fitted or top-dose-only effect, or another doubt; inactive = no such curve, though single readings can be large; an effect the other way counts as inactive or inconclusive. Potency is the fitted concentration of half-maximal effect.

SMILES	NPC1 prom act	Rab9 prom act	ELG1 genotoxic	ELG1 DNA repair	SMN2 splice up	FLuc modulator
CCOCCOC(=O)c1ccc(-n2cncn2)nc1	5%	0%	5%	-21%	9%	-2%
CCOc1ccc(C(=O)CSCCC(=O)O)cc1	-4%	-3%	16%	?	1%	6µM*
O=C(O)CCC(=O)N1CCN(c2ccccn2)CC1	-2%	10%	-1%	-16%	2%	3%
NC(=S)Cc1ccc(Cl)cc1Cl	-2%	-12%	0%	-4%	nt	5%
CC1(C)NC(=O)N(CC(=O)OCC(=O)N2CCN(S(=O)(=O)c3ccccc3)CC2)C1=O	-1%	-3%	4%	20%	nt	8%
COc1ccc(OC(=O)c2ccc3nsnc3c2)cc1	2%	-1%	2%	9%	1%	7.6µM*
Cc1cccc2cn[nH]c12	-12%	-5%	7%	14%	nt	0%
COc1ccc2c(c1)c(CC(=O)Nc1c(C)cccc1C)c(C)n2C(=O)c1ccc(Cl)cc1	nt	nt	nt	nt	3%	0%
O=S(=O)(c1ccc(S(=O)(=O)N2CCCC2)cc1)N1CCCCC1	-1%	0%	0%	20%	nt	1%
Cn1c(-c2ccccn2)[n+](C)c2ccccc21	-11%	1%	1%	9%	nt	-2%
CCc1ccc(NCc2nc3ccccc3c(=O)[nH]2)cc1	?	2.8µM*	3.3µM*	?	10µM*	11µM*
Cc1ccc(N=CNc2ccc(C)cc2C)c(C)c1	-4%	13%	3%	-6%	nt	15µM*
O=C(NC1CCCCC1)c1ccc(CS(=O)(=O)Cc2ccccc2F)o1	11%	21%	8%	26%	10µM*	-3%
Cc1ccccc1OCC(=O)Nc1cccc(S(=O)(=O)NC2=NCCC2)c1	13%	16%	9%	?	nt	2.1µM*
COc1ccc(C(=O)/C=C/c2ccc(OC)c(O)c2)c(F)c1	5%	-8%	16%	?	-16%	11µM*
C/C(=C\c1ccccc1)C(=O)Nc1nccs1	2.5µM*	3.5µM*	?	?	11µM*	9.5µM*
CC1(C)CC(NS(=O)(=O)c2ccc(Cl)cc2)CC(C)(C)N1	-3%	2%	0%	1%	nt	6%
CC1=NN(C(N)=S)C(=O)C1N=Nc1ccc(C)cc1C (configuration not stated)	?	?	11µM*	?	14µM*	4.8µM*
COc1ccc(C(=O)OCc2c(F)cccc2Cl)cc1S(=O)(=O)N1CCOCC1	0%	-3%	3%	?	nt	nt
Cn1/c(=N/N=C/c2ccccn2)sc2ccccc21	2.2µM*	1.1µM*	?	?	16µM*	3.8µM*
CN(C)S(=O)(=O)c1ccc(C(=O)Nc2ccccc2C(=O)O)cc1	1%	3%	-1%	0%	2%	12µM*
CN(C)Cc1c(-c2ccc(Cl)cc2)nc2ccccn12	?	?	?	?	13µM*	12µM*
CN(C)C=NC(=O)c1cc2c(n(-c3ccccc3)c1=O)CC(C)(C)CC2=O	nt	nt	nt	nt	-1%	-5%
COc1ccccc1N1CCN(C(=O)c2ccc3[nH]c(C)c(C)c3c2)CC1	-29%	-25%	?	?	nt	2%
O=C(NNc1c2ccccc2nc2ccccc12)c1ccc(O)cc1O	-1%	-3%	-1%	-21%	-3%	13µM*
CN(C)c1ccc(NC(=O)c2sc(SCC(=O)Nc3nccs3)nc2N)cc1	25%	?	?	?	69%	1.9µM*
C[C@H]1[C@H](O)[C@@H](C)C=CC=CC=CC=CC=CC=CC=C[C@H](O[C@@H]2O[C@@H](C)[C@H](O)[C@@H](N)[C@@H]2O)C[C@@H]2O[C@](O)(C[C@@H](O)C[C@@H](O)[C@@H](O)CC[C@@H](O)C[C@@H](O)CC(=O)O[C@H]1C)C[C@H](O)[C@H]2C(=O)O	nt	nt	nt	nt	-4%[9.22 µM]	nt
Cc1cc(Nc2ccc(Cl)cc2)nc(-c2ccccc2O)n1	-2%	3%	-6%	-1%	nt	?

Source: PubChem
